Data on 68 compounds can be found in the antibiotic and cytotoxicity screens of Wong et al. (2023).

Each structure is given as a SMILES string. Among all 39,000 compounds or so, about 1,500 (3.8%) were called active. For the sample, actives were picked, then their nearest neighbours and some compounds at random.

In the test the test system is HSkMC (human skeletal muscle cells). The test is described as follows: cytotoxicity call (relative viability < 0.9). As to conditions: 10 µM.
In the case of `Cc1ccc(S(=O)(=O)N(C)C[C@@H]2Oc3cc(Br)ccc3S(=O)(=O)N([C@@H](C)CO)C[C@@H]2C)cc1`, the cytotoxicity call was “inactive”. On to `CCCCc1oc2ccc(NS(C)(=O)=O)cc2c1C(=O)c1ccc(OCCCN(CCCC)CCCC)cc1.Cl`, for which the cytotoxicity call is “active”. As for `C[C@@H]1CN([C@H](C)CO)C(=O)Cc2cc(NS(=O)(=O)c3ccc(F)cc3)ccc2O[C@H]1CN(C)Cc1ccc(-c2ccccc2)cc1`, the entry is “active”. As for `C[C@@H]1CCCCO[C@H](CN(C)C(=O)Nc2ccc(C(F)(F)F)cc2)[C@H](C)CN([C@@H](C)CO)C(=O)c2cc(NS(=O)(=O)c3ccc(Cl)cc3)ccc2O1`, the entry is “inactive”; as for `C[C@H](CO)N1C[C@H](C)[C@@H](CN(C)S(=O)(=O)c2cccs2)OCCCC[C@H](C)Oc2ccc(NC(=O)Nc3ccc(C(F)(F)F)cc3)cc2C1=O`, “inactive”; as for `CC(=O)N(C)C[C@@H]1Oc2ncc(C#CC(C)(C)O)cc2C(=O)N([C@@H](C)CO)C[C@H]1C`, “inactive”. As for `Cc1noc(C)c1S(=O)(=O)Nc1ccc2c(c1)C(=O)N([C@@H](C)CO)C[C@H](C)[C@@H](CN(C)S(=O)(=O)c1cn(C)cn1)O2`, the entry is “inactive”; as for `Clc1ccc(COC(Cn2ccnc2)c2ccc(Cl)cc2Cl)cc1.O=[N+]([O-])O` (stereo not drawn), “inactive”; as for `CO[C@@H]1CN(C)C(=O)c2cc(NS(C)(=O)=O)ccc2OC[C@H](C)N(C(=O)C2CCCCC2)C[C@@H]1C`, “inactive”. On to `C[C@@H]1CN([C@@H](C)CO)C(=O)c2cc(NC(=O)Nc3ccc(C(F)(F)F)cc3)ccc2O[C@@H]1CN(C)Cc1ccc(Oc2ccccc2)cc1`, for which the cytotoxicity call was “active”. Then `Cc1noc(C)c1S(=O)(=O)Nc1ccc2c(c1)CC(=O)N([C@@H](C)CO)C[C@@H](C)[C@@H](CN(C)S(=O)(=O)c1ccccc1)O2`, with “inactive”; and `C[C@H](CO)N1C[C@H](C)[C@@H](CN(C)Cc2ccc(C(F)(F)F)cc2)OCCCC[C@H](C)Oc2ccc(NC(=O)Cc3ccccc3)cc2C1=O`, with “active”; and `Cc1noc(C)c1CC(=O)N1CCCC[C@@H]1CCOc1cccc(CN(C)Cc2cccc3cccnc23)c1`, with “inactive”.

For the compound `C[C@@H]1CN([C@@H](C)CO)C(=O)c2cccc(NC(=O)Nc3ccc(F)cc3)c2O[C@@H]1CN(C)Cc1ccc(-c2ccccc2)cc1`, the cytotoxicity call is “active”. `C[C@H](CO)N1C[C@H](C)[C@@H](CN(C)Cc2ccc(Oc3ccccc3)cc2)Oc2c(NC(=O)Cc3ccccc3)cccc2C1=O`: the cytotoxicity call is “inactive”.

As for `Cc1nnn2c1COC[C@H](CNCC(C)C)C2`, the cytotoxicity call is “inactive”. As for `Cc1ccc(S(=O)(=O)Nc2ccc3c(c2)C(=O)N([C@@H](C)CO)C[C@@H](C)[C@@H](CN(C)Cc2ccc(-c4ccccc4)cc2)O3)cc1`, the entry is “inactive”; as for `C[C@@H]1CN([C@@H](C)CO)C(=O)c2cc(NC(=O)c3ccccc3)ccc2O[C@@H](C)CCCCO[C@@H]1CN(C)S(=O)(=O)c1ccc(F)cc1`, “inactive”; as for `C[C@@H]1CN([C@H](C)CO)C(=O)c2cccc(NS(=O)(=O)c3ccc(F)cc3)c2O[C@H]1CN(C)C(=O)Nc1ccc(C(F)(F)F)cc1`, “inactive”. As for `C[C@@H]1CN([C@H](C)CO)C(=O)c2cc(NC(=O)Nc3cccc4ccccc34)ccc2O[C@H]1CN(C)Cc1ccc(C(F)(F)F)cc1`, the entry is “inactive”; as for `Cc1ccc2oc(=O)cc(Cl)c2c1`, “inactive”; as for `Cc1ccc(S(=O)(=O)Nc2ccc3c(c2)CC(=O)N([C@H](C)CO)C[C@@H](C)[C@@H](CN(C)Cc2ccc(Cl)c(Cl)c2)O3)cc1`, “active”. With `CC(=O)N(C)C1(c2ccccc2)CCN(CCC[C@]2(c3ccc(Cl)c(Cl)c3)CCCN(C(=O)c3ccccc3)C2)CC1`, the cytotoxicity call is “active”. Turning to `OC[C@H]1O[C@@H](Nc2ccccn2)[C@@H](O)[C@@H](O)[C@@H]1O`, the cytotoxicity call is “inactive”. Take `COc1ccc2c3c(n(c2c1)C)[C@H](CO)N(C[C@]13CCN(CC1)C(=O)c1ccccn1)C(=O)c1ccccn1`: the cytotoxicity call was “inactive”. For the compound `C[C@H](CO)N1C[C@H](C)[C@H](CN(C)S(=O)(=O)c2cccs2)Oc2ccc(NS(=O)(=O)c3cccs3)cc2C1=O`, the cytotoxicity call was “inactive”. Then `C[C@H](CO)N1C[C@H](C)[C@@H](CN(C)S(C)(=O)=O)Oc2ccc(NC(=O)Nc3ccc(F)cc3)cc2C1=O`, with “inactive”.

With `CC1NC(=O)C2CCCN2C(=O)C(CC(N)=O)NC(=O)C2CSSCC(N)C(=O)NC3CSSCC(NC1=O)C(=O)NC(C(C)O)C(=O)NCC(=O)NC(C(=O)NC(Cc1ccc(O)cc1)C(=O)O)CSSCC(NC(=O)C(Cc1ccc(O)cc1)NC(=O)C(CCC(=O)O)NC3=O)C(=O)N2` (stereo not drawn), the cytotoxicity call was “inactive”. As for `C[C@@H]1CN([C@@H](C)CO)C(=O)c2cc(NC(=O)Nc3ccc(C(F)(F)F)cc3)ccc2O[C@@H](C)CCCCO[C@@H]1CN(C)S(=O)(=O)c1cccs1`, the entry is “inactive”; as for `O=C(CCCCCNC(=O)OCc1ccc(CO[C@@H]2C[C@H](c3ccc(C(F)(F)F)cc3)C=C(C(=O)N3CCN(Cc4ccc5c(c4)OCO5)CC3)O2)cc1)NO`, “inactive”. As for `C[C@H](CO)N1C[C@H](C)[C@@H](CN(C)C(=O)c2ccccn2)Oc2cc(C#Cc3ccc(F)cc3)ccc2S1(=O)=O`, the entry is “inactive”; as for `CC(C)(C)S(=O)N1Cc2cc(C(=O)N[C@@H]3CCN(Cc4ccccc4)C3)nc(-c3cccc(C#CCC4CCCC4)c3)c2[C@@H]1CCO` (stereo partly drawn), “inactive”. As for `Cc1ccc(S(=O)(=O)Nc2ccc3c(c2)C(=O)N([C@H](C)CO)C[C@@H](C)[C@H](CN(C)C(=O)Nc2ccc(F)cc2)OCCCC[C@H](C)O3)cc1`, the entry is “active”. On to `O=C(O)CCNC(=O)c1cccc([N+](=O)[O-])c1`, for which the cytotoxicity call is “inactive”. As for `C[C@H](CO)N1C[C@H](C)[C@H](CN(C)C(=O)Nc2ccc(F)cc2)Oc2ccc(NC(=O)CCCCCC(=O)Nc3ccccc3N)cc2C1=O`, the entry is “inactive”; as for `COc1ccc(NC(=O)Nc2ccc3c(c2)CC(=O)N([C@H](C)CO)C[C@H](C)[C@@H](CN(C)Cc2ccc(C(F)(F)F)cc2)O3)cc1`, “inactive”. Regarding `C[C@@H]1CN([C@@H](C)CO)C(=O)c2cc(NC(=O)Cc3cn(C)c4ccccc34)ccc2O[C@H]1CN(C)Cc1ccc(Oc2ccccc2)cc1`, the cytotoxicity call was “inactive”. As for `CCCC#Cc1cnc2c(c1)C(=O)N([C@H](C)CO)C[C@@H](C)[C@H](CN(C)S(=O)(=O)c1cccc(OC)c1)O2`, the entry is “inactive”; as for `COc1ccc(C#Cc2cccc(-c3nc(C(=O)N4CCN(Cc5ccccc5)CC4)cc4c3[C@H](CCO)N(S(=O)C(C)(C)C)C4)c2)cc1OC` (stereo partly drawn), “inactive”; as for `NC(=O)N1CCC(CC(=O)N2CCC([C@H]3c4ncc(Br)cc4CCc4cc(Cl)cc(Br)c43)CC2)CC1`, “inactive”. Regarding `Nc1nc(=O)n([C@@H]2CS[C@H](CO)O2)cc1F`, the cytotoxicity call is “inactive”.

`C[C@H]1CN([C@@H](C)CO)C(=O)c2cc(Br)cnc2O[C@H]1CN(C)Cc1ccccc1C(=O)O`: the cytotoxicity call was “inactive”. As for `CN1C(=O)c2cc(NC(=O)Cc3cccs3)ccc2OC[C@@H]2O[C@H](CC(=O)NCCc3ccncc3)CC[C@H]21`, the entry is “inactive”; as for `C[C@@H]1CN([C@@H](C)CO)C(=O)c2cccc(NC(=O)Nc3ccc(C(F)(F)F)cc3)c2O[C@H]1CN(C)Cc1ccc(Oc2ccccc2)cc1`, “active”; as for `CSCC[C@H](NC(=O)[C@H](Cc1c[nH]c2ccccc12)NC(=O)CNC(=O)[C@@H](NC(=O)[C@H](Cc1ccc(OS(=O)(=O)O)cc1)NC(=O)[C@H](CC(=O)O)NC(=O)[C@H](CCC(N)=O)NC(=O)[C@@H]1CCC(=O)N1)[C@@H](C)O)C(=O)N[C@@H](CC(=O)O)C(=O)N[C@@H](Cc1ccccc1)C(N)=O`, “inactive”.

With `CCCCCCCCc1ccc(-c2ccc(C(=O)O)cc2)cc1`, the cytotoxicity call is “inactive”. Take `CS(=O)(=O)CCNCc1nc(-c2ccc3ncnc(Nc4ccc(OCc5cccc(F)c5)c(Cl)c4)c3c2)cs1`: the cytotoxicity call was “active”. Then `C[C@H]1CN([C@@H](C)CO)C(=O)c2cc(NC(=O)Nc3ccc(F)cc3)ccc2O[C@H]1CN(C)Cc1ccc(Cl)c(Cl)c1`, with “inactive”.

In the case of `C[C@H]1CN([C@@H](C)CO)C(=O)Cc2cc(NC(=O)Nc3ccc(C(F)(F)F)cc3)ccc2O[C@H]1CN(C)CC1CCCCC1`, the cytotoxicity call was “active”. Then `C[C@@H]1CN([C@@H](C)CO)C(=O)c2cc(NC(=O)NC3CCCCC3)ccc2O[C@@H](C)CCCCO[C@H]1CN(C)C(=O)c1ccncc1`, with “inactive”; and `Cc1noc(C)c1NC(=O)N(C)C[C@H]1Oc2c(NC(=O)Nc3ccc(C(F)(F)F)cc3)cccc2C(=O)N([C@H](C)CO)C[C@@H]1C`, with “inactive”.

Consider `CCOC(=O)Cn1cccc2oc(=O)nc1-2`, for which the cytotoxicity call was “inactive”. Then `Cn1cnc(-c2cc3nccc(Oc4ccc(NC(=S)NC(=O)Cc5ccccc5)cc4F)c3s2)c1`, with “inactive”; and `C[C@@H]1CN([C@H](C)CO)C(=O)c2cccc(NC(=O)C3CC3)c2O[C@H]1CN(C)S(=O)(=O)c1ccc(Cl)cc1`, with “inactive”. As for `COc1ccc(COC[C@]23NC(=S)N(C(=O)c4ccccc4)[C@H](c4ccccc4O2)[C@H]3CO[Si](C)(C)C(C)(C)C)cc1`, the entry is “inactive”.

Turning to `C[C@H](CO)N1C[C@H](C)[C@H](CN(C)Cc2ccccc2)Oc2ccc(NS(=O)(=O)c3cn(C)cn3)cc2CC1=O`, the cytotoxicity call was “inactive”.

`C[C@@H]1CN([C@H](C)CO)C(=O)c2cccc(NC(=O)Nc3ccc(C(F)(F)F)cc3)c2O[C@@H]1CN(C)C(=O)Nc1cccc2ccccc12`: the cytotoxicity call is “active”. For the compound `COc1ccc(NC(=O)Nc2ccc3c(c2)CC(=O)N([C@@H](C)CO)C[C@H](C)[C@H](CN(C)Cc2ccc(Cl)c(Cl)c2)O3)cc1`, the cytotoxicity call is “active”.

`COCC(=O)N1C[C@@H](C)[C@@H](OC)CN(C)C(=O)c2cc(NC(=O)c3ccc(OC)cc3)ccc2OC[C@@H]1C`: the cytotoxicity call is “inactive”. Take `C[C@@H]1CN([C@@H](C)CO)C(=O)c2cc(NC(=O)Nc3ccc(F)cc3)ccc2O[C@@H]1CN(C)Cc1ccc(-c2ccccc2)cc1`: the cytotoxicity call is “active”. Then `COCC(=O)N[C@@H]1C[C@H](CO)[C@H](O)C1`, with “inactive”; and `COc1ccc([Si](C)(C)[C@@H]2[C@@H](CCn3cc([C@H](O)c4ccccc4)nn3)O[C@]3(C(=O)N(Cc4cccc(N5CCOC5=O)c4)c4ccccc43)[C@H]2C)cc1`, with “inactive”; and `C[C@@H]1CN([C@@H](C)CO)C(=O)c2cc(NC(=O)Nc3ccccc3)ccc2O[C@@H]1CN(C)Cc1ccc(Cl)c(Cl)c1`, with “active”. As for `Cc1ccc(S(=O)(=O)Nc2cccc3c2O[C@H](CN(C)C(=O)Nc2cccc4ccccc24)[C@@H](C)CN([C@H](C)CO)C3=O)cc1`, the entry is “inactive”; as for `CC(=O)N1Cc2cc(C(=O)NCC(F)(F)F)nc(-c3cccc(-c4cc5ccccc5o4)c3)c2[C@H]1CCO`, “inactive”. Then `C[C@H](CO)N1C[C@H](C)[C@H](CN(C)C(=O)Cc2ccccc2)OCCCC[C@H](C)Oc2ccc(NC(=O)Nc3ccc(C(F)(F)F)cc3)cc2C1=O`, with “inactive”; and `C[C@H](CO)N1C[C@H](C)[C@H](CN(C)C(=O)CCC(F)(F)F)OCCCC[C@H](C)Oc2ccc(NS(=O)(=O)c3ccccc3)cc2C1=O`, with “inactive”; and `CC(C)(C)c1ccc(C(O)CCCN2CCC(C(O)(c3ccccc3)c3ccccc3)CC2)cc1` (stereo not drawn), with “active”.
